PubChem BioAssay AID639 (Emory University Molecular Libraries Screening Center, 2007)
The campaign covered roughly 86,000 compounds. About 1,200 (1.4%) were called active. Rule as the data show it: active = activity above about 200%; inactive = the rest. The full list was thinned out, with actives kept by preference.

biological target: Estrogen receptor (Homo sapiens) (UniProt P03372); experiment: ERα coactivator recruitment potentiators – biochemical, TR-FRET, ERα LBD, low estradiol, primary screen (AID 639); conditions: TR-FRET ERalpha-LBD/SRC-Cy5 coactivator binding, 2 h; at 25.6 µM; active compounds read high; 100 = basal binding, no effect;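 also: binding measured in presence of low estradiol as agonist stimulus; 0% = peptide alone without receptor and 100% = receptor with peptide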
Sequence (P03372 whole entry, looked up, the tested form may be a part): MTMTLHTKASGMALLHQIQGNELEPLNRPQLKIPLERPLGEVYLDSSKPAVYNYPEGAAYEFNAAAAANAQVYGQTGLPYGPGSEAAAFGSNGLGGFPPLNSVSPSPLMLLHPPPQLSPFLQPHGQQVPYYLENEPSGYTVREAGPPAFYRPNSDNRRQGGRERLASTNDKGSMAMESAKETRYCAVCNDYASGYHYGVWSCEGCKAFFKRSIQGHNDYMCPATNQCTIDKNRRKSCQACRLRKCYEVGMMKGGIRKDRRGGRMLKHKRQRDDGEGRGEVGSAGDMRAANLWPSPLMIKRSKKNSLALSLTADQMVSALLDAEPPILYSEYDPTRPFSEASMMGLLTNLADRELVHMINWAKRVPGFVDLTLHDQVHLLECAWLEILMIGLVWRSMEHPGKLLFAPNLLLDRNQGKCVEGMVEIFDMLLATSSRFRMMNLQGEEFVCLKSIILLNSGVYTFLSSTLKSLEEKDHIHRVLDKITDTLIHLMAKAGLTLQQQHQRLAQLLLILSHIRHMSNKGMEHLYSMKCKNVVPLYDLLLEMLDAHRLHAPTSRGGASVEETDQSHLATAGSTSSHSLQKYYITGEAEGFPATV

Coactivator binding (% of control), inactive:
CCOC(=O)c1nnn(-c2nonc2OC)c1-c1ccccc1 102%
CCn1c(Cc2ccccc2)nnc1SCC(=O)Nc1ccccc1 122%
CC(N)C12CC3CC(CC(O)(C3)C1)C2 (centres undefined) 105%
CCOc1cc(C(=O)Nc2c(C)ccc3nsnc23)cc(OCC)c1OCC 78.1%
Cc1cccc(S(=O)(=O)CC(=O)Nc2nc(-c3ccccc3)cs2)c1 103%
Cc1cc(NS(=O)(=O)c2ccccc2)no1 122%
O=C(C(NS(=O)(=O)c1cccc2nsnc12)c1ccccc1)N1CCN(c2ccccc2)CC1 (centres undefined) 102%
CCOCCCNC(=O)C(NC(=O)c1ccc(=O)[nH]c1)c1ccc(C)cc1 (centres undefined) 107%
CCN1CCN(c2ncnc3c2oc2nc(C)c4c(c23)CC(C)(C)OC4)CC1 95.8%
CCS(=O)(=O)N1CCC(C(=O)N2CCN(c3ccccc3)CC2)CC1 103%
Cn1c(=O)c2c(ncn2CC(COCc2ccccc2Cl)OCc2ccccc2Cl)n(C)c1=O (centres undefined) 112%
CCOC(=O)c1cnc(SCC(=O)Nc2cccc(OC)c2)nc1N 113%
Cc1cccc(C(=O)Nc2ccccc2N2CCN(c3ccc(F)cc3)CC2)c1 97.2%
O=C(Nc1cccc(-c2nc3ncccc3o2)c1)c1ccco1 108%
COc1ccc(NC(=O)CC2COc3ccccc3O2)c(OC)c1 (centres undefined) 104%
Nn1c(Cc2cccc3ccccc23)nnc1SCC(=O)N1CC(=O)Nc2ccccc21 63.7%
CC1CCCC(C)N1CCCNC(=O)c1cc2c(=O)n(C)c3ccccc3c2n1C (centres undefined) 74.4%
Cc1ccc(NC(=S)NC(NC(=O)Cc2cccc3ccccc23)C(Cl)(Cl)Cl)cc1 (centres undefined) 77.9%
CN(C)c1ccnc2sc3c(=O)n(-c4ccc(Cl)cc4)cnc3c12 162%

Coactivator binding (% of control), active:
CCCCCN1CC(O)=C(c2nc(-c3ccc(Cl)cc3)cs2)C1=N 293% [fluorescence artefact?]
CC(C)c1nc2oc3c(N4CCN(C)CC4)ncnc3c2c2c1CCC2 373% [fluorescence artefact?]
COc1ccc(-n2ncc3c(N4CCc5ccccc54)ncnc32)cc1 200% [fluorescence artefact?]
CSc1ccc(-c2c(C#N)c(N)nc3c2c(C)nn3-c2ccccc2)cc1 210% [fluorescence artefact?]
CCOc1cc(C2C(C(=O)OC)=CN(C3CCCC3)C=C2C(=O)OC)cc(Br)c1O 210% [fluorescence artefact?]
